Measured values reported in PubChem BioAssay (Tox21).
Results filed as inconclusive are left out. Calls of active or inactive are those of the source. Unless noted, calls follow the shape of the dose curve; as a rule, active = well fitted curve in the direction sought with a large enough effect in the repeat runs; inconclusive = weak or mixed curves; inactive = no such curve, though single readings can be large; an effect the other way counts as inactive or inconclusive.

How the values were obtained:
[1] = qHTS assay to identify small molecule antagonists of the TGF-beta/Smad signaling pathway - cell viability counter screen (AID 1346824); also: nearly all actives have a fitted effect of over 50% in size
Summary of the method: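 SBE-bla HEK 293T cells, incubated overnight, then compound plus 0.25 ng/mL TGF-beta1 (stock added) for 5 hr at 37 C. Viability was read in the same wells by CellTiter-Glo luminescence after 30 min at room temperature.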

[2] = qHTS assay to identify small molecule agonists of the TGF-beta/Smad signaling pathway - cell viability counter screen (AID 1346829); also: top concentration of the series differs between compounds; nearly all actives have a fitted effect of over 45% in size
Summary of the method: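 CellTiter-Glo luminescence readout; SBE-bla HEK 293T cells, overnight plating, compound 5 hr at 37 C/5% CO2, then bla substrate 2 hr RT, then CellTiter-Glo 30 min RT.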

[3] = qHTS assay to identify small molecule agonists of the TGF-beta/Smad signaling pathway (AID 1346859; active = well fitted activation curve with a large enough effect in the signal ratio in the repeat runs, not every such curve was filed as active; the % refers to the signal ratio; also: series mostly up to about 77 µM)
Summary of the method: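 SBE-bla HEK 293T, 4,000 cells/well, plated o/n; cpd in DMSO, 5 hr, 37 C/5% CO2; B/G FRET substrate 2 hr RT; ex 405, em 460/530 nm.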

[4] = biological target: Thyrotropin-releasing hormone receptor (Homo sapiens) (UniProt P34981); test: qHTS assay to identify small molecule antagonists of the thyrotropin-releasing hormone receptor (TRHR) signaling pathway (AID 1346877; active = well fitted inhibition curve with a large enough effect in the repeat runs, not every such curve was filed as active; also: series mostly up to about 51 µM)
Summary of the method: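 TRHR-expressing HEK293 cells loaded with calcium dye for 2 h at 37 C; compounds pre-incubated 5 min at room temperature before TRH challenge at 1 nM final. Intracellular calcium fluorescence read kinetically for 3 min; 15 concentrations in triplicate.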

[5] = biological target: Thyrotropin-releasing hormone receptor (Homo sapiens) (UniProt P34981); test: qHTS assay to identify small molecule agonists of the thyrotropin-releasing hormone receptor (TRHR) signaling pathway (AID 1346891; calls by dose curve; also: series mostly up to about 58 µM)
Summary of the method: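 Intracellular calcium rise, read as fluorescence every second for 3 min, served as the agonist signal in dye-loaded HEK293 cells expressing TRHR; each compound ran at 15 concentrations in triplicate.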

[6] = Human pregnane X receptor (PXR) small molecule agonists, qHTS cell viability counter screen (AID 1346977); also: nearly all actives have a fitted effect of over 50% in size
Summary of the method: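 PXR-Luc HepG2, 2,000 cells/well, 5% charcoal-stripped FBS; 5hr settle; cpd 24hr, 37C/5% CO2; CellTiter-Fluor at 23hr, read 1hr later (fluorescence).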

[7] = Caspase-3/7 induction in HepG2 cells by small molecules, qHTS assay (AID 1346978); also: nearly all actives have a fitted effect of over 15% in size; also: potency is read from the fitted curve at half-maximal effect
Summary of the method: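 Wild-type HepG2 cells, 2,000/well, settled 5 hr at 37 C and 5% CO2, then compound-treated for 17 hr; caspase-3/7 activity read by luminescent Caspase-Glo 3/7 after 30 min at room temperature.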

[8] = Caspase-3/7 induction in CHO-K1 cells by small molecules, qHTS assay (AID 1346980); also: nearly all actives have a fitted effect of over 15% in size
Summary of the method: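 Wild-type CHO-K1 cells exposed to compounds for 17hr at 37 C, 5% CO2. Caspase-3/7 activity then measured by Caspase-Glo 3/7 luminescence after 30min at room temperature.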

[9] = Caspase-3/7 induction in HepG2 cells by small molecules, qHTS cell viability counter screen (AID 1346981); also: series mostly up to about 92 µM; nearly all actives have a fitted effect of over 30% in size
Summary of the method: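 Wild-type HepG2 cells, 2,000/well, settled 5 hr at 37 C, 5% CO2 before compound addition. Viability read by CellTiter-Fluor fluorescence, reagent added after 16 hr compound exposure, then 1 hr at 37C, in the same wells as the caspase read.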

[10] = Caspase-3/7 induction in CHO-K1 cells by small molecules, qHTS cell viability counter screen (AID 1346979); also: nearly all actives have a fitted effect of over 35% in size; also: potency is read from the fitted curve at half-maximal effect
Summary of the method: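 Cells (CHO-K1, wild type) are plated at 1,500 per well and incubated 5hr. Test compounds in DMSO are then pinned in, followed by 16hr at 37C and 5% CO2. Viability is read by CellTiter-Fluor fluorescence after 1hr.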
% is scaled to controls: 0 for no effect and ±100 for the full control effect.

Sequence of Thyrotropin-releasing hormone receptor (Homo sapiens) (P34981 whole entry, looked up): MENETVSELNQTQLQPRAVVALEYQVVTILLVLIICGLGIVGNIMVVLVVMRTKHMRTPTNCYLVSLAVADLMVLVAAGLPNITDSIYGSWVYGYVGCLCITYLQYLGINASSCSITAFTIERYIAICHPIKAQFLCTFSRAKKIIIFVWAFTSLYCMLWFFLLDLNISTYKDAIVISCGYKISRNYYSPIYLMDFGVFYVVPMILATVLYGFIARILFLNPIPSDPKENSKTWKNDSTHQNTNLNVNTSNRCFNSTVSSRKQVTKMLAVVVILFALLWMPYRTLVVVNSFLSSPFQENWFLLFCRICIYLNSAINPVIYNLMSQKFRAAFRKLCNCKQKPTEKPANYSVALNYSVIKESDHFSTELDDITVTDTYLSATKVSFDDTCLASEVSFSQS

CC(c1cc(C(C)(C)C)cc(C(C)(C)C)c1O)c1cc(C(C)(C)C)cc(C(C)(C)C)c1O
inactive: Potency [1] | Potency [2] | outcome [3] | Potency [4] | Potency [5] | Potency [6] | Potency [7] | Potency [8] | Potency [9]

CC1(C)[C@H]2CC[C@]1(C)C(=O)C2
inactive: Potency [1] | Potency [2] | outcome [3] | Potency [5] | Potency [6] | Potency [7] | Potency [8] | Potency [9]
active: Potency [10] 61.1 µM

C=C[Si](C)(C)Cl
inactive: viability change, negative = cytotoxic [1] 9.11% [at 6.97 µM] | activity change, negative = cytotoxicity [2] 9.12% [at 6.97 µM] | activation [3] 0.312% [at 6.97 µM] | activation [5] 0.0082% [at 5.23 µM] | activity change, negative = cytotoxicity [6] 1.3% [at 8.39 µM] | caspase activation [7] -0.0006% [at 8.39 µM] | activity change, negative = cytotoxicity [10] 6.64% [at 8.39 µM] | caspase-3/7 activation [8] 0.183% [at 8.39 µM] | activity change, negative = cytotoxicity [9] -0.712% [at 8.39 µM]

CCN(CC)c1ccc(C=O)cc1
inactive: Potency [1] | Potency [2] | outcome [3] | Potency [5] | Potency [6] | Potency [7] | Potency [10] | Potency [8] | Potency [9]

CO[Si](OC)(c1ccccc1)c1ccccc1
inactive: Potency [1] | Potency [2] | outcome [3] | Potency [4] | Potency [5] | Potency [6] | Potency [7] | Potency [8] | Potency [9]

COc1cc2ncnc(Nc3cccc(Cl)c3)c2cc1OC
inactive: viability change, negative = cytotoxic [1] 0.414% [at 15.8 µM] | activity change, negative = cytotoxicity [2] 9.42% [at 15.8 µM] | activation [3] -4.98% [at 15.8 µM] | activity, negative = inhibition [4] -3.3% [at 10.5 µM] | activation [5] -0.271% [at 11.8 µM] | caspase activation [7] 0.14% [at 19 µM] | activity change, negative = cytotoxicity [10] -12.4% [at 19 µM] | caspase-3/7 activation [8] -2.78% [at 19 µM] | activity change, negative = cytotoxicity [9] -10% [at 19 µM]

C=CC(=O)O[C@H]1C[C@@H]2CC[C@@]1(C)C2(C)C
inactive: Potency [1] | Potency [2] | outcome [3] | Potency [5] | Potency [6] | Potency [7] | Potency [10] | Potency [8] | Potency [9]

CC1=C(/C=C/C(C)=C/C=C/C(C)=C\C(=O)O)C(C)(C)CCC1
inactive: Potency [1] | Potency [2] | outcome [3] | Potency [5] | Potency [6] | Potency [7] | Potency [9]

Brc1cc(Br)cc(Br)c1
inactive: Potency [1] | Potency [2] | outcome [3] | Potency [4] | Potency [5] | Potency [6] | Potency [10] | Potency [8] | Potency [9]

O=C1OC(=O)c2cc(-c3ccc4c(c3)C(=O)OC4=O)ccc21
inactive: Potency [1] | Potency [2] | outcome [3] | Potency [5] | Potency [7] | Potency [10] | Potency [8] | Potency [9]

C/C=C/C(=O)OCC(C)C
inactive: Potency [1] | Potency [2] | outcome [3] | Potency [4] | Potency [5] | Potency [6] | Potency [7] | Potency [8] | Potency [9]

CC(CC(C)(C)C)CC(C)(C)CC(C)(C)C (stereo not drawn)
inactive: Potency [1] | Potency [2] | outcome [3] | Potency [5] | Potency [6] | Potency [7] | Potency [10] | Potency [8] | Potency [9]

C=Cc1ccc(O)c(OC)c1
inactive: Potency [1] | Potency [2] | outcome [3] | Potency [5] | Potency [6] | Potency [7] | Potency [10] | Potency [8] | Potency [9]

CC(C)(C)C1=CC(=O)C(C(C)(C)C)=CC1=O
inactive: Potency [1] | Potency [2] | outcome [3] | Potency [5] | Potency [6] | Potency [7] | Potency [8] | Potency [9]

c1ccc2cc3c4ccccc4c4ccccc4c3cc2c1
inactive: Potency [1] | Potency [2] | outcome [3] | Potency [5] | Potency [8]
active: Potency [7] 6.89 µM | Potency [10] 27.4 µM

CCSCC
inactive: Potency [1] | Potency [2] | outcome [3] | Potency [4] | Potency [5] | Potency [7] | Potency [10] | Potency [8] | Potency [9]

CC(C)(C)c1cc(CCC(=O)OCCSCCOC(=O)CCc2cc(C(C)(C)C)c(O)c(C(C)(C)C)c2)cc(C(C)(C)C)c1O
inactive: Potency [1] | Potency [2] | outcome [3] | Potency [5] | Potency [6] | Potency [7] | Potency [10] | Potency [8] | Potency [9]

CCCCCCCCc1ccc(Nc2ccc(CCCCCCCC)cc2)cc1
inactive: Potency [1] | Potency [2] | outcome [3] | Potency [5] | Potency [6] | Potency [7] | Potency [10] | Potency [8] | Potency [9]

Cc1cccc2c1ccc1ccccc12
inactive: Potency [1] | Potency [2] | outcome [3] | Potency [4] | Potency [6] | Potency [7] | Potency [10] | Potency [8] | Potency [9]

COc1cc(C(C)C)ccc1C
inactive: viability change, negative = cytotoxic [1] -0.209% [at 15.8 µM] | activity change, negative = cytotoxicity [2] 6.13% [at 15.8 µM] | activation [3] 5.38% [at 15.8 µM] | activation [5] 0.0321% [at 11.8 µM] | activity change, negative = cytotoxicity [6] 1.46% [at 19 µM] | caspase activation [7] 0.0291% [at 19 µM] | activity change, negative = cytotoxicity [10] -7.98% [at 19 µM] | caspase-3/7 activation [8] -1.8% [at 19 µM] | activity change, negative = cytotoxicity [9] -0.801% [at 19 µM]

O=C1CCC/C=C\CCCCCCCCCC1
inactive: Potency [1] | Potency [2] | outcome [3] | Potency [4] | Potency [5] | Potency [7] | Potency [10] | Potency [8]

CCc1cccc(CC)c1
inactive: Potency [1] | Potency [2] | outcome [3] | Potency [5] | Potency [6] | Potency [7] | Potency [8] | Potency [9]

CCn1c2ccccc2c2ccccc21
inactive: Potency [1] | Potency [2] | outcome [3] | Potency [5] | Potency [6] | Potency [7] | Potency [10] | Potency [8] | Potency [9]

CSc1nnc(C(C)(C)C)c(=O)[nH]1
inactive: Potency [1] | Potency [2] | outcome [3] | Potency [4] | Potency [5] | Potency [6] | Potency [7] | Potency [8] | Potency [9]
